Laboratory results: PubChem BioAssay AID2308 (National Center for Advancing Translational Sciences (NCATS), 2010)
Inconclusive results are not listed. Calls of active or inactive are those of the source. Calls come from the whole dose curve; as a rule, active = well fitted curve in the direction sought with a large enough effect in the signal ratio (not every such curve was filed as active); inconclusive = small, poorly fitted or top-dose-only effect, or a change in a side signal; inactive = no such curve, though single readings can be large or run the other way; the % refers to the signal ratio.

Each compound was assayed against Inositol monophosphatase 1 (Rattus norvegicus) (UniProt P97697) (assay: Confirmation Assay for Identifying the Cell-Membrane Permeable IMPase Inhibitors). Details: CHO-M1 cells, carbachol-stimulated IP1 accumulation, HTRF ratio; series mostly up to 41.5 µM; activity change, negative = inhibition: at the top concentration.
Text: NIH Chemical Genomics Center [NCGC] NIH Molecular Libraries Probe Production centers Network [MLPCN] MLPCN Grant: X01 MH082413-01 Assay Submitter (PI): Wei Zheng NCGC Assay Overview: Lithium has been widely used for the treatment of bipolar disorder. But lithium has a narrow therapeutic index and it can cause side effects such as thirst, weight gain, tremor, polyuria and memory problems. Although the mechanism for lithium action in treatment of bipolar disorder is still not fully understood, inhibition of inositol monophosphatase (IMPase) and the subsequent depletion of the inositol pool in living cells have been implicated as the primary therapeutic benefit of lithium therapy. Therefore, a selective IMPase inhibitor with reduced side effects might be a good drug candidate to replace lithium for the treatment of bipolar disorder. Several IMPase inhibitors have been discovered previously. However, they are not suitable for therapeutic use because of their poor cell membrane penetrability or oral bioavailability; the development of new cell-permeable IMPase inhibitors is needed. IMPase catalyzes the hydrolysis of inositol-1-phosphate (IP1) to release free inositol. Binding of an agonist to a Gq coupled GPCR results in the activation of PLC, which hydrolyzes the PIP2 to form inositol-1,4,5-trisphosphate (IP3) and diacyl glycerol (DAG). While DAG activates protein kinase C (PKC), IP3 triggers the elevation of intracellular free Ca2+. The IP3 is very rapidly inactivated by hydrolysis to IP2, IP1 and then inositol by a series of enzymes including IMPase. Free inositols are used for synthesis of PI and thus start another inositol cycle. To identify new cell-permeable IMPase inhibitors, we developed a cell-based IMPase assay in which the cytosolic IP1 is measured by a time-resolved fluorescence resonance energy transfer (TR-FRET) assay. In this assay, an IP1 specific antibody is used to detect the labeled IP1 tracer. When the cell lysate contains the elevated IP1 due to the inhibition of IMPase, the TR-FRET between the labeled antibody and IP1 tracer is disrupted resulting in a reduction in the total signal. Since the TR-FRET is used, this cell-based assay is a homogenous assay without cell wash and medium change that is suitable for assay miniaturization and HTS.
NCGC IMPase Assay Protocol Summary A Chinese hamster ovary (CHO) cell line stably expressing the M1 receptor (CHO-M1) was obtained from ATCC and maintained in F-12 Kaighn's media (Invitrogen, Carlsbad, CA, 21127) supplemented with 10 % FBS, 100 units/ml penicillin, 100 ug/ml streptomycin and 250 ug/ml geneticin at 37C, 5% CO2 in a humidified atmosphere. Before the assay, aliquots of cells were frozen and stored at -135C. The assay was performed in 1536-well format. Data are reported for both the ratio of the two emission wavelengths, and also for the component 'donor' channel, Em2=620. Data were normalized to the controls for basal activity (DMSO only) and 100% inhibition (18.4 mM LiCl). AC50 values were determined from concentration-response data modeled with the standard Hill equation. IMPase 1536-well assay protocol: (1) Plate 4 ul/well (2000 cells) of cell suspension from frozen CHO-M1 Cells in white, tissue culture treated 1536-well plates that are cultured at 37C, 5 % CO2 for 16 to 30 hours. (2) Add 23 nl/well of compound in DMSO solution. The final titration for each compound was between 0.6 nM and 46 uM. […]

Chain of Inositol monophosphatase 1 (Rattus norvegicus) (P97697 whole entry, looked up): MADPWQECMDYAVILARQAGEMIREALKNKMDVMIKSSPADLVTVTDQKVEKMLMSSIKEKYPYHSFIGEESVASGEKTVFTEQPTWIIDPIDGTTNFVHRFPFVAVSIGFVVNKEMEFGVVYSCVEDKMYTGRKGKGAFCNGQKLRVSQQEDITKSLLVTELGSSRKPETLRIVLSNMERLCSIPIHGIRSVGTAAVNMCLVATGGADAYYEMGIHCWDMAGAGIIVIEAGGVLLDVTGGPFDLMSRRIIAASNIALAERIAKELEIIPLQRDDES

Row | Structure (SMILES) | activity change, negative = inhibition | Potency
1 | Cc1ccc(-c2c(C(=O)Nc3ccccc3C)c(C)[nH]c(=S)c2C#N)o1 | -20.4% (inactive) | –
2 | COc1ccc(C2c3c(ncn(CCN4CCOCC4)c3=N)Oc3ccc4ccccc4c32)cc1OC (stereo unspecified) | -8.46% (inactive) | –
3 | N#Cc1c(-c2ccc(Br)cc2)nc2n(c1=O)CCCS2 | -12.4% (inactive) | –
4 | COc1cccc(NC(=O)CN(C)C(C)C(=O)Nc2cc([N+](=O)[O-])ccc2Cl)c1 (stereo unspecified) | 33.2% (inactive) | –
5 | [Li+] | – | 708 µM (active)
6 | CC1(C)Cc2c(ccc3ccccc23)C2=C(C(=O)N3CCCC3)C(=O)C(=O)N21 | 18.9% (inactive) | –
7 | O=C(NCCCn1ccnc1)c1cc(-c2ccncc2)nc2ccccc12 | 3.25% (inactive) | –
8 | CNC(=O)c1ccc(NC(=O)/C=C/c2cccc(F)c2)cc1 | 2.85% (inactive) | –
9 | C[N+](C)(CCCCCC[N+](C)(C)CCCN1C(=O)c2cccc3cccc(c23)C1=O)CCCN1C(=O)c2cccc3cccc(c23)C1=O | -14.1% (inactive) | –
10 | O=C(NC1CCS(=O)(=O)C1)C1C2CC3CC(C2)CC1C3 (stereo unspecified) | 13.9% (inactive) | –
11 | N#CC1=C(N)Oc2n[nH]c(-c3ccccn3)c2C1c1c(F)cccc1Cl (stereo unspecified) | 22.4% (inactive) | –
12 | COc1ccc(N2CSC3=C(C#N)C(c4cccs4)CC(=O)N3C2)cc1 (stereo unspecified) | -29.2% (inactive) | –
13 | CCOC(=O)c1cc2c(=O)n3ccccc3nc2n(Cc2ccco2)c1=NC(=O)c1cccnc1 | -14.5% (inactive) | –
14 | CCc1c(C)nc2c(OC)cccc2c1SCCC(=O)O | -23.6% (inactive) | –
15 | O=C(CCC(=O)c1cccs1)NCc1cccnc1 | 11.4% (inactive) | –
16 | CC(C)(C)c1ccc(-c2nnc3sc(-c4ccccn4)nn23)cc1 | -5.12% [at 198 µM] (inactive) | –
17 | N#CCN1CCC(c2cc(-c3ccco3)n[nH]2)CC1 | 11.4% (inactive) | –
18 | O=P(O)(OCc1ccccc1)OCc1ccccc1 | 17.9% (inactive) | –
19 | COc1ccc(/C=C2\CCCC3C2=NN(C(=O)c2ccco2)C3c2ccc(OC)c(OC)c2)cc1OC (stereo unspecified) | -14.2% [at 198 µM] (inactive) | –
20 | CC(=O)C1=C(O)C(=O)N(Cc2ccco2)C1c1ccccc1F (stereo unspecified) | -31.2% (inactive) | –
21 | COc1ccc2oc(-c3ccccc3)c(C(N)=O)c2c1 | 6.28% (inactive) | –
